Assay outcomes deposited in PubChem BioAssay by National Center for Advancing Translational Sciences (NCATS).
D1 antagonist – human D1 dopamine receptor antagonism | P21728 | HEK293 TREx D1 cells, calcium flux, dopamine EC80; hits give low values | activity change, negative = inhibition, % at 10 µM | 3.2% of 360,000 active | AID 504652; in the data active means activity change below about -30%
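Inducible Hek293 Trex D1 cells (tetracycline, overnight, 30 C). Calcium dye 30–90 min RT. Antagonist mode: EC80 dopamine added after 180 s compound read.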
D1 ag – agonists of human D1 dopamine receptor | P21728 | activation, % at 2 µM | HEK293 T-REx D1 cells, calcium flux, agonist mode | AID 504660 | 1% of 360,000 active; in the data active means activation above about 30%
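Tetracycline-induced HEK293 TREx D1 cells, force-coupled to calcium signalling, were dye-loaded with a no-wash calcium kit. Compound was pin-added after a 10 s baseline. Fluorescence was read kinetically at 1 cycle/s for 180 s, with calcium rises flagged as agonism.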
D3 antag – D3 dopamine receptor (human) antagonism. AID 652054. 2.5% of 360,000 active. max response, negative = inhibition, %. D3R cells, DiscoveRx beta-arrestin luminescence, antagonist mode; hits give low values; in the data active means max response below about -50%; inconclusive means no clear call, values can overlap the other calls
Target sequence (P35462 whole entry, looked up): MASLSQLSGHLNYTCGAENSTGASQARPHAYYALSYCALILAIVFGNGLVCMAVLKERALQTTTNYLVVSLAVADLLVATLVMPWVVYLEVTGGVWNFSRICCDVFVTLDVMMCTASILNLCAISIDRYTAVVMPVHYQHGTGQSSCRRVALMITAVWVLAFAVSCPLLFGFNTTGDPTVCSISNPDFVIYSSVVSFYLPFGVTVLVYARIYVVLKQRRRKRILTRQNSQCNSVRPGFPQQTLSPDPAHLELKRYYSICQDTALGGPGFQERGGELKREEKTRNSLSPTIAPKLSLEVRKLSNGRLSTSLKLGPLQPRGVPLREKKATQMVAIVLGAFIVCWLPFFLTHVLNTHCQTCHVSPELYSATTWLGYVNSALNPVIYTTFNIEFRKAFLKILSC
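Cells expressing the human receptor were seeded at 1500 cells/well, incubated overnight at 37 degrees C in 5% CO2, then exposed to library compounds with dopamine controls for 90 minutes at 37 degrees C before luminescent detection.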
D1 potentiator – enhances dopamine response at the human D1 receptor; potentiation, % at 10 µM; AID 504651; 0.036% of 360,000 active; HEK293 TREx D1 cells, calcium flux, dopamine EC20 potentiation; in the data active means potentiation above about 30%
D3 ag – agonists of human D3 dopamine receptor. P35462. D3R DiscoveRx beta-arrestin cells, luminescence, 90 min. max activation, %. 0.58% of 410,000 active. AID 652048; in the data active means max activation above about 30%
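Agonist-mode cell screen: cells plated at 1500/well and incubated overnight at 37 °C, then exposed to library compounds for 90 min at 37 °C. Detection reagent was added for 30–60 min at room temperature, and luminescence was read.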
A number is an active result. An excerpt weighted towards active compounds, which were near 6% of everything screened.

Results for Cc1onc(C(=O)NN)c1-c1csc(COc2ccc(Cl)cc2)n1 ?
D1 antagonist: inactive; D1 ag: inactive; D3 antag: inactive; D1 potentiator: inactive; D3 ag: 44.5

Results for COc1ccc(NS(=O)(=O)c2cccc(C(=O)N3CCN(Cc4ccc5c(c4)OCO5)CC3)c2)cc1 ?
D1 antagonist: -61; D1 ag: inactive; D3 antag: inactive; D1 potentiator: inactive; D3 ag: inactive

Results for CC1CN(C(=O)Nc2ccc(C(=O)NCc3cccc(F)c3)cc2)c2ccccc2S1 (centres undefined) ?
D1 antagonist: -43.0; D1 ag: inactive; D1 potentiator: inactive; D3 ag: inactive

What do the screens show for `CC(Sc1nnc(-c2ccco2)n1C)C(=O)NC1CCCC1` (centres undefined)?
D1 antagonist: inactive; D1 ag: inactive; D3 antag: inactive; D1 potentiator: inactive; D3 ag: inactive

What do the screens show for `ClC(Cl)(c1nnnn1-c1ccccc1)c1nnnn1-c1ccccc1`?
D1 antagonist: inactive; D1 ag: inactive; D3 antag: -72.0; D1 potentiator: inactive; D3 ag: inactive

What do the screens show for `CC(C)N=C(N)/N=C(\N)Nc1ccc(Cl)cc1`?
D3 ag: inactive

What do the screens show for `CC(=O)Nc1ccc(NC(=O)c2ccc3c(c2)CCN3S(=O)(=O)c2ccc(Cl)cc2)cc1`?
D1 antagonist: inactive; D1 ag: inactive; D1 potentiator: inactive; D3 ag: inactive

Results for Nc1[nH]c(=S)[nH]c(=O)c1-c1ccccc1 ?
D1 antagonist: inactive; D1 ag: inactive; D3 antag: -56; D1 potentiator: inactive; D3 ag: inactive

Results for COC(=O)c1c(-c2cccs2)csc1NC(=O)c1ccc(C(C)(C)C)cc1 ?
D1 antagonist: inactive; D1 ag: inactive; D1 potentiator: inactive; D3 ag: inactive

Results for COc1ccc(Nc2nc(N)nc(CSc3nc4ccccc4s3)n2)cc1 ?
D1 antagonist: inactive; D1 ag: inactive; D1 potentiator: inactive; D3 ag: inactive

Results for CCOc1cc(C(=O)Nc2cc(C)ccc2C)ccc1OCC(=O)N1CCCCC1 ?
D1 antagonist: -90; D1 ag: inactive; D3 antag: inactive; D1 potentiator: inactive; D3 ag: inactive

Results for CCC(=O)N1CCc2cc(S(=O)(=O)CCC(=O)N3CCN(c4ccccc4Cl)CC3)ccc21 ?
D1 antagonist: inactive; D1 ag: inactive; D1 potentiator: inactive; D3 ag: inactive

How did CCOC(=O)Nc1ccc2c(c1)N(C(=O)CCN1CCN(C)CC1)c1ccccc1S2 do in these assays?
D1 antagonist: inactive; D1 ag: inactive; D3 antag: inactive; D1 potentiator: inactive; D3 ag: inactive

Results for COc1cc(F)c(S(=O)(=O)N2CCN(S(=O)(=O)c3ccc4c(c3)OCCO4)CC2)c(F)c1 ?
D1 antagonist: inactive; D1 ag: inactive; D1 potentiator: inactive

How did Nc1nonc1C(=O)NCCNCc1ccccc1OCc1ccc(F)cc1 do in these assays?
D1 antagonist: inactive; D1 ag: 30; D3 antag: inactive; D1 potentiator: inactive; D3 ag: inactive

How did COc1ccccc1NC(=O)N1CCN(c2cc(-c3ccccc3)nc3ncnn23)CC1 do in these assays?
D1 antagonist: -54; D1 ag: inactive; D3 antag: inactive; D1 potentiator: inactive; D3 ag: inactive

What do the screens show for `O=C(CN1C(=O)COc2ccccc21)NCCN1CCOCC1`?
D1 antagonist: inactive; D1 ag: inactive; D3 antag: inactive; D1 potentiator: inactive; D3 ag: inactive

Results for Cc1ccc(Cl)cc1NC(=O)NCCN1CCCCC1 ?
D1 antagonist: inactive; D1 ag: inactive; D3 antag: -67; D1 potentiator: inactive; D3 ag: inactive

How did CSc1ccccc1NC(=O)c1ccc(CN2CCOCC2)cc1 do in these assays?
D1 antagonist: inactive; D1 ag: inactive; D3 antag: inactive; D1 potentiator: inactive; D3 ag: inactive

How did O=[N+]([O-])c1ccc(Oc2ccc(S(=O)(=O)Nc3ccccc3)cc2)cc1 do in these assays?
D1 antagonist: inactive; D1 ag: 55; D3 antag: inactive; D1 potentiator: inactive; D3 ag: inactive

Results for CC(=O)Nc1ccc(S(=O)(=O)Nc2nc3ccccc3nc2Nc2ccc(N)cc2)cc1 ?
D1 antagonist: inactive; D1 ag: inactive; D3 antag: inactive; D1 potentiator: inactive; D3 ag: inactive

What do the screens show for `CC1(C(=O)NS(=O)(=O)c2ccc3c(c2)CCO3)CCN1C(=O)Cc1ccc(-c2ccccc2)cc1` (centres undefined)?
D3 antag: inactive; D3 ag: inactive

What do the screens show for `CC(C)c1ccc(-c2nn(-c3ccccc3)cc2C(=O)NCC2CCCO2)cc1` (centres undefined)?
D1 antagonist: inactive; D1 ag: inactive; D3 antag: inactive; D1 potentiator: inactive; D3 ag: inactive

Results for CS(=O)(=O)c1ccc(C(=O)OCC(=O)NC(=O)C2CCCCC2)cc1[N+](=O)[O-] ?
D1 antagonist: -32.9; D1 ag: inactive; D3 antag: inconclusive; D1 potentiator: inactive; D3 ag: inactive

How did COc1ccccc1N1CCN(CC(O)COCCOc2ccc(Br)cc2)CC1 (centres undefined) do in these assays?
D1 antagonist: -63; D1 ag: inactive; D3 antag: -86; D1 potentiator: inactive; D3 ag: inactive

What do the screens show for `Cc1ccc(OCC(=O)Nc2sc3c(c2C(N)=O)CCCC3)c(C(C)(C)C)c1`?
D1 antagonist: -39; D1 ag: inactive; D1 potentiator: inactive; D3 ag: inactive

What do the screens show for `CCc1nc2c(OCCC3CCCCC3)cccn2c1N(C)C(=O)c1ccc(C)cc1`?
D3 antag: -56; D3 ag: inactive

What do the screens show for `O=C(Cc1ccc(Cl)cc1)Nc1cccc(S(=O)(=O)Nc2ccccc2F)c1`?
D1 antagonist: inactive; D1 ag: inactive; D3 antag: inactive; D1 potentiator: inactive; D3 ag: inactive

How did Cc1cc(C)cc(-n2c(SCC(=O)N3CCCCCC3)nc3c([nH]c4ccccc43)c2=O)c1 do in these assays?
D1 antagonist: inactive; D1 ag: inactive; D1 potentiator: inactive; D3 ag: inactive

Results for CC(=O)N1c2ccc(S(=O)(=O)N3CCC(C(=O)N4CC(C)CC(C)C4)CC3)cc2CC1C (centres undefined) ?
D1 antagonist: inactive; D1 ag: inactive; D3 antag: inactive; D1 potentiator: inactive; D3 ag: inactive

Results for N#Cc1ccccc1OCC(=O)Nc1cccc(S(=O)(=O)N2CCCC2)c1 ?
D1 antagonist: inactive; D1 ag: inactive; D3 antag: inactive; D1 potentiator: inactive; D3 ag: inactive

How did Cc1cc(CSc2ccccc2)ccc1NC(=O)c1ccc(CN2CCOCC2)cc1 do in these assays?
D1 antagonist: -31; D1 ag: inactive; D3 antag: inactive; D1 potentiator: inactive; D3 ag: inactive

What do the screens show for `CC(=O)N1CCN(c2ccc(NC(=O)c3ccc(C(C)(C)C)cc3)cc2)CC1`?
D1 antagonist: inactive; D1 ag: inactive; D3 antag: -89; D1 potentiator: inactive; D3 ag: inactive

How did O=S(=O)(c1ccc(NC(=S)N2CCCCC2CO)cc1)N1CCOCC1 (centres undefined) do in these assays?
D3 antag: inactive; D3 ag: inactive
